Sm TGR block: blocks Schistosoma mansoni thioredoxin glutathione reductase; 360,000 tested, 3% active; purified TGR, DTNB reduction, TNB absorbance 405 nm; Potency, µM (series often up to 114 µM), for the others: at the highest dose activity change, negative = inhibition, usual class: inhibitors; Q962Y6; note: potency is the fitted concentration of half-maximal effect; % is set by controls: 0 for no effect and ±100 for the full control effect; nearly all actives have a fitted effect of over 60% in size
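TGR 20 nM + NADPH 100 uM (dispensed conc.), cpd preinc 15 min RT; start with NADPH (500 uM addition) then DTNB (15 mM addition). Kinetic TNB absorbance, 405 nm filter. Four-parameter Hill fit across titration.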
Pf growth 48h: inhibits P. falciparum growth in the first generation, 48 h | P. falciparum luciferase growth in erythrocytes, 48 h | AID 504832 | Potency, µM (highest dose often 28.7 µM), inactives show at the highest dose activity change, negative = inhibition, usual class: inhibitors | 310,000 tested, 5.9% active; note: potency is the fitted concentration of half-maximal effect; % is set by controls: 0 for no effect and ±100 for the full control effect
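Luciferase-expressing P. falciparum in infected erythrocytes (2% hematocrit, 0.1% parasitemia final) in RPMI 1640/0.5% Albumax were exposed to compound for 48 hours at 37 C, 5% CO2; growth read as luminescence.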
HCMV antiviral: inhibitors of human cytomegalovirus | AID 1259415 | activity change, negative = inhibition, % at 57.5 µM | HFF cells, HCMV-luciferase reporter, 72 h; hits give low values | 410,000 tested, 4.5% active; in the data active = activity change below about -60%; inconclusive = no clear call, values can overlap the other calls; inactive = above about -39%; note: % is set by controls: 0 for no effect and ±100 for the full control effect
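Compounds were evaluated in HFFs infected with an HCMV luciferase reporter virus (MOI 1 PFU/cell). Luciferase in lysates collected 72 h post infection served as the replication measure.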
SARS PLP yeast: blocks SARS-CoV papain-like protease in a yeast assay; 330,000 tested, 0.19% active; Potency, µM (series often up to 32.9 µM), for the others: at the highest dose activity, positive = growth rescue, most hits filed as activators; S. cerevisiae expressing SARS-CoV PLpro, growth rescue; calls by dose curve; note: potency is the fitted concentration of half-maximal effect; 0% is about no effect; nearly all actives have a fitted effect of over 55% in size
HCV inhibitor: blocks hepatitis C virus; Potency, µM (titrated, usually from 41.8 µM), for the others: at the top dose activity change, negative = inhibition, most hits filed as inhibitors; AID 651820; Huh7.5.1 HCVcc-Cre infection, luciferase reporter, 44 h; 340,000 tested, 3.4% active; note: potency is the fitted concentration of half-maximal effect; % is set by controls: 0 for no effect and ±100 for the full control effect
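Reporter virus HCVcc-Cre (~0.5 moi) infects cells exposed to compound; seeding density 1,000 cells/well with 4 h settling beforehand. Luminescence, 15 sec read, taken 44 h post-infection following a 15 min RT substrate incubation.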
Pf growth 96h: P. falciparum growth inhibition at 96 hours | Potency, µM (titrated, usually from 28.7 µM), without a hit: top-dose activity change, negative = inhibition, actives largely listed as inhibitors | 320,000 tested, 6.9% active | P. falciparum luciferase reporter growth, 96 h; note: potency is the fitted concentration of half-maximal effect; % is set by controls: 0 for no effect and ±100 for the full control effect
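Compounds incubated with erythrocytes infected by luciferase-expressing P. falciparum (2% hematocrit, 0.05% parasitemia final) for 96 hours, 37 C in 5% CO2. Growth inhibition scored as decreased luciferase luminescence.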
The depositor's hits bear a star; ? = inconclusive; · = no result shown; + = active, no number. Rows were chosen to be rich in hits. Some 15% of all compounds tested hit in one or more screens of this group. Unless noted, calls come from the whole dose curve; as a rule, active = well fitted curve in the direction sought with a large enough effect; inconclusive = small, poorly fitted or top-dose-only effect, or another doubt; inactive = no such curve, though single readings can be large; an effect the other way counts as inactive or inconclusive.

SMILES	Sm TGR block	Pf growth 48h	HCMV antiviral	SARS PLP yeast	HCV inhibitor	Pf growth 96h
Cc1ccc(CSc2nc3cccnc3n2Cc2ccc(C(=O)NC3CCCCC3)cc2)cc1	-4%	·	20	·	·	·
CCOC(=O)C1=C(c2ccccc2)NC(SCC(=O)Nc2ccccc2C)=C(C#N)C1c1ccco1 (stereo unspecified)	-21%	8.3µM*	-31	0%	?	27%
C=CCn1c(SCc2cc(C(C)=O)ccc2OCC)nc2ccccc2c1=O	-23%	?	-12	-7%	?	5.9µM*
COc1ccc(-c2cc(NCCc3ccncc3)n3ncnc3n2)cc1	6%	15%	54	-3%	0%	?
O=C(Cc1ccccc1)N1CCN(c2ccc([N+](=O)[O-])cc2)CC1	0%	-9%	-64*	1%	-16%	17%
CCN(CC(=O)NCc1cccs1)C(=O)c1cccc(S(=O)(=O)N2CC(C)OC(C)C2)c1 (stereo unspecified)	·	·	11	4%	13%	·
CCc1ccc(Nc2n[n+](-c3ccccc3)c(-c3cc(OC)c(OC)cc3Br)s2)cc1	-8%	?	23	6%	?	12µM*
CC(C)(C)C(=O)Nc1ccc(NC(=O)C(C)(C)C)cc1	20%	4%	-84*	1%	17%	61%
COCc1cc(C)nc(NCCO)c1C#N	0%	62%	59	·	8%	1%
CCN1CCN(C(=O)CN(C)S(=O)(=O)c2ccc(OC)c(C)c2)CC1	-7%	·	4	-5%	16%	-25%
CCOc1ccc2c(c1)c(=O)c(C(=O)c1ccc(C)cc1)cn2Cc1ccccc1OC	2%	·	?	·	·	·
Cc1ccc2nc(-c3ccncc3)cc(C(=O)N3CCOCC3)c2c1	-2%	-17%	·	-2%	1%	10µM*
Cc1ccc(NC(=O)C(C)OC(=O)c2ccc(NC(=O)CC#N)cc2)cc1S(=O)(=O)N1CCOCC1 (stereo unspecified)	4%	?	5	5%	26%	?
CCOC(=O)c1c(C)[nH]c(C(=O)CSc2ccccc2)c1C	-11%	128%	35	1%	?	220%
Oc1cc(NCc2ccc(Cl)cc2)cc2cccnc12	-13%	3.3µM*	-39	-2%	·	?
COc1ccc(-c2cc(-c3ccccc3)nc(SCC(=O)Nc3ccccc3C)c2C#N)cc1	0%	·	9	·	·	·
CCC(=Nc1ccc(OC)cc1OC)c1c(O)n(C2CCCCC2)c(=O)[nH]c1=O	3%	7.4µM*	-26	-5%	?	?
CC(=O)NC(c1cccc(F)c1)c1nc(-c2ccoc2)cs1 (stereo unspecified)	·	·	21	·	·	·
NC(=O)c1sc2nc3c(c(-c4ccc(Cl)cc4)c2c1N)CCCC3	-30%	-8%	-61*	-7%	?	·
Nc1ccc2c(c1)OC1(CCCC1)O2	-18%	37%	-86*	1%	?	4.1µM*
COc1ccc(-c2cc(-c3cc(C)ccc3O)[nH]n2)cc1	20%	?	-35	-2%	3.5µM*	?
Cc1c(C(=O)Nc2ccc(F)cc2F)nnn1-c1ccccc1Br	-4%	·	-25	·	·	·
Cc1ccc(-n2c(=O)c3cccnc3n2CC(=O)Nc2cc(C)cc(C)c2)cc1	-1%	·	-19	·	·	·
COc1ccc(-n2c(C)nc3cc(C(=O)NC4CCCC4)ccc32)cc1	-2%	·	-19	·	·	·
OCC[C@H]1C[C@H](O)[C@@H](O)[C@@]2(CCc3ccccc3O2)O1	-5%	2%	1	1%	27%	105%
CCOC(=O)C1=C(C)n2c(s/c(=C/c3cccc([N+](=O)[O-])c3)c2=O)=NC1c1ccc(O)c(OC)c1 (stereo unspecified)	3%	2.9µM*	-3	2%	8.9µM*	·
CCn1c(SCC(=O)Nc2ccc3c(c2)OCCO3)nnc1-c1ccccn1	-25%	0%	21	-2%	3%	2.1µM*

Screens from PubChem BioAssay.
